Among the data in PubChem BioAssay (NCATS) are Potency and activity (max response) values, retold here.

Each structure is given as a SMILES string. Records with an inconclusive call do not appear. A number with no mark means an inactive call. Active and inactive are the calls of the source. Calls follow the shape of the dose curve; as a rule, active = well fitted curve in the direction sought with a large enough effect; inconclusive = small, poorly fitted or top-dose-only effect, or another doubt; inactive = no such curve, though single readings can be large; an effect the other way counts as inactive or inconclusive.

Experiment [1] in a line: Quantitative highthroughput screen to assess conditional lethalithy of NOMO1 cells grown in RPMI1640 with untreated serum (RPMI+s) (AID 1963876). Also: nearly all actives have a fitted effect of over 35% in size. Also: potency is read from the fitted curve at half-maximal effect.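 As to viability: 100% = DMSO wells and 0% = empty wells without cells.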 Put shortly: (§1)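 Each medium arm—HPLM with 10% dialyzed FBS, or RPMI1640 with 5 mM glucose and 10% untreated or dialyzed FBS—was screened against an 11-point, 3-fold compound titration for 48 h at 37 °C, with CellTiter-Glo luminescence as endpoint.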

A short description of experiment [2]: Quantitative highthroughput screen to assess conditional lethalithy of NOMO1 cells grown in RPMI1640 with dialyzed fetal bovine serum (RPMI+ds) (AID 1963877). Also: nearly all actives have a fitted effect of over 30% in size. Also: potency is read from the fitted curve at half-maximal effect.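 As to viability: series mostly up to about 46 µM; 100% = DMSO control wells and 0% = empty wells.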 Put shortly: as §1
Experiment [3] is described as follows: Quantitative highthroughput screen to assess conditional lethalithy of P12 Ichikawa cells grown in Human Plasma-Like Medium with dialyzed fetal bovine serum (HPLM+ds) (AID 1963879). Also: nearly all actives have a fitted effect of over 35% in size. Also: potency is read from the fitted curve at half-maximal effect. As to viability: series mostly up to about 46 µM. Particulars: Potency: viability. Put shortly:
as §1

Experiment [4] in a line: Quantitative highthroughput screen to assess conditional lethalithy of P12 Ichikawa cells grown in RPMI1640 with untreated serum (RPMI+s) (AID 1963881). Also: nearly all actives have a fitted effect of over 35% in size. Also: potency is read from the fitted curve at half-maximal effect.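 As to viability: series mostly up to about 46 µM; 100% = DMSO wells and 0% = empty wells without cells.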 Particulars: Potency: viability. Put shortly:
as §1

Experiment [5] is described as follows: Quantitative highthroughput screen to assess conditional lethalithy of SEM cells grown in RPMI1640 with dialyzed fetal bovine serum (RPMI+ds) (AID 1963884). Also: nearly all actives have a fitted effect of over 35% in size. Also: potency is read from the fitted curve at half-maximal effect.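 As to viability: series mostly up to about 46 µM; 100% = DMSO control wells and 0% = empty wells without cells.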 Put shortly: as §1
A short description of experiment [6]: Cellular viability qHTS for adrenocortical cancer (ACC) cell line NCI-H295R (AID 1963990). Also: nearly all actives have a fitted effect of over 60% in size. Also: potency is read from the fitted curve at half-maximal effect. The method in brief:
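Adrenocortical carcinoma cells, suspended at 300 000 cells/mL in serum-free DMEM plus ITS, rested overnight before pin transfer of compound. After two days' incubation, ATP-dependent luminescence was recorded and curve-fitted.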

Experiment [7] is described as follows: Quantitative highthroughput screen to assess conditional lethalithy of SEM cells grown in Human Plasma-Like Medium with dialyzed fetal bovine serum (HPLM+ds) (AID 1963882). Put shortly:
as §1

Experiment [8] in a line: Cellular viability qHTS for adrenocortical cancer (ACC) cell line SW-13 (AID 1963989). Also: nearly all actives have a fitted effect of over 65% in size. Also: potency is read from the fitted curve at half-maximal effect.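 As to activity (max response): cells grown in serum-free medium with ITS supplement; % is scaled to controls: 0 for no effect and ±100 for the full control effect.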 Conditions: SW-13 ACC cells viability, CellTiter-Glo, 48 h; activity (max response): stronger effect = lower value. The method in brief: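 IC50 and maximal-response values come from four-parameter logistic fits of titration data. SW-13 cells in serum-free medium received compounds (up to 46 uM final) for 48 h before CellTiter-Glo luminescence.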
(Quantitative high-throughput screening tests each substance at several concentrations.)

Experiment [9] is described as follows: Quantitative highthroughput screen to assess conditional lethalithy of NOMO1 cells grown in Human Plasma-Like Medium with dialyzed fetal bovine serum (HPLM+ds) (AID 1963878). Put shortly:
as §1

Experiment [10] can be described thus: Quantitative highthroughput screen to assess conditional lethalithy of P12 Ichikawa cells grown in RPMI1640 with dialyzed fetal bovine serum (RPMI+ds) (AID 1963880). Conditions: Potency: P12-Ichikawa viability. Put shortly: as §1
A short description of experiment [11]: Quantitative highthroughput screen to assess conditional lethalithy of SEM cells grown in RPMI1640 with unreated serum (RPMI+s) (AID 1963883). Also: nearly all actives have a fitted effect of over 35% in size. Also: potency is read from the fitted curve at half-maximal effect.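 As to viability: 100% = DMSO wells and 0% = empty wells without cells.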 The method in brief: as §1

In the case of `O=c1c(-c2ccc(O)cc2)coc2cc(O)cc(O)c12`, the Potency entry in experiment [1], in [2], in experiment [3], in [4], in experiment [5] and in [6] was “inactive” throughout.
Regarding `COC1CCC(C(=O)c2ccc3nc4c(cc3c2)CCCO4)CC1` (configuration not stated), the Potency entry in experiment [1], in experiment [3], in [4] and in [7] was “inactive” in each case. The Potency in experiment [2] was 18.7 µM (active); in [5], 3.32 µM (active). Besides, the activity (max response) in experiment [8] is 3.89%.
For the compound `O=C(O)C1=NC(C(=O)O)CC(C=CN2c3cc(O)c(OC4OC(CO)C(O)C(O)C4O)cc3CC2C(=O)O)=C1` (configuration not stated), the Potency entry in experiment [1], in [9], in experiment [3], in experiment [10], in experiment [4] and in experiment [7] was “inactive” each time. Also, the Potency result in [11] and in [5] was “inactive” each time.
As to `O=C(c1ccc(C=Cc2n[nH]c3ccccc23)cc1)N1CCNCC1`, the Potency is 469 nM (active) in experiment [1]; 0.935 µM (active) in experiment [2]; 935 nM (active) in experiment [3]; 935 nM (active) in experiment [4]; 0.166 µM (active) in experiment [11].
In the case of `Clc1ccc(-c2nc3sccn3c2C=NOCc2ccc(Cl)c(Cl)c2)cc1`, the Potency result in experiment [1], in [9], in [3], in experiment [10], in experiment [4] and in [7] was “inactive” in each case. In addition, the Potency result in [11] and in experiment [5] was “inactive” in each case.
`C[C@@H](O)[C@H]1C(=O)N2C(C(=O)OCOC(=O)C(C)(C)C)=C(SC3CN(C4=NCCS4)C3)[C@H](C)[C@H]12`: the Potency result in [1], in experiment [7] and in experiment [5] was “inactive” in each case. In addition, the Potency in experiment [2] was 7.43 µM (active).
Take `CON=C(C(=O)N[C@@H]1C(=O)N2C(C(=O)O)=C(Cn3ccc(=N)n3CCO)CS[C@H]12)c1csc(N)n1`: the Potency entry in experiment [1], in [2], in [10], in [7], in [11] and in [5] was “inactive” in each case.
`Cc1cccc(C=NNc2cc(N3CCOCC3)nc(OCCc3ccccn3)n2)c1`: the Potency in experiment [1] is 2090 nM (active); in experiment [2], 1.05 µM (active); in [11] it was 11.8 µM (active); in [5], 14.8 µM (active).
Regarding `CC(=O)O[C@@]12CO[C@H]1C[C@H](O)[C@@]1(C)C(=O)[C@H](O)C3=C(C)[C@@H](OC(=O)C(O)[C@@H](NC(=O)OC(C)(C)C)c4ccccc4)C[C@@](O)([C@@H](OC(=O)c4ccccc4)[C@@H]21)C3(C)C` (some centres not stated), the Potency result in [1], in [2], in [7], in [11] and in [5] was “inactive” throughout.
For the compound `C[C@H]1C[C@@H]2[C@@H]([C@@H](O)C[C@@]3(C)[C@H]2CC[C@]3(O)C(=O)CO)[C@@]2(C)C=CC(=O)C=C12`, the Potency result in experiment [1] and in [9] was “inactive” throughout.
Regarding `O=C(O)c1cccc(-c2noc(-c3ccccc3F)n2)c1`, the Potency result in experiment [1], in experiment [2], in experiment [3], in experiment [4], in experiment [7] and in experiment [11] was “inactive” each time. Moreover, the Potency entry in experiment [5] and in experiment [6] was “inactive” throughout.
For the compound `C[C@]12CCC3=C4CCC(=O)C=C4CC[C@@H]3[C@H]1CC[C@@]2(O)CC#N`, the Potency entry in [1], in experiment [9], in [3], in experiment [10], in experiment [4] and in experiment [7] was “inactive” each time. The Potency entry in experiment [11] is “inactive”.
Consider `CC(=O)N1CCN(c2ccc(OCc3nn(C)c(C)c3-c3cccc4c(CCCOc5cc(C)c(Cl)c(C)c5)c(C(=O)O)n(Cc5cccnc5)c34)cc2)CC1`, for which the Potency result in [1] and in experiment [2] was “inactive” in each case. Besides, the Potency in experiment [11] was 18.7 µM (active); in [5], 20.9 µM (active).
Regarding `C[C@@]12C[C@@]3(O)O[C@@H](O1)[C@]1(COC(=O)c4ccccc4)[C@@H]3C[C@@]12O[C@@H]1O[C@H](CO)[C@@H](O)[C@H](O)[C@@H]1O`, the Potency entry in experiment [1], in experiment [2], in experiment [10], in experiment [4], in experiment [7] and in experiment [11] was “inactive” throughout. In addition, in experiment [5], the Potency result is “inactive”.
Turning to `CC(C)(C(=O)NCC(F)(F)C(F)(F)F)C(=O)N[C@@H]1C(=O)Nc2ccccc2-c2ccccc21`, the Potency in experiment [1] is 935 nM (active); in experiment [2], 1.87 µM (active); in experiment [3], 2640 nM (active); in experiment [11], 16.6 µM (active). The activity (max response) in experiment [8] was -5.79%. Further, in experiment [6], the Potency entry is “inactive”.
On to `OC[C@H]1O[C@@H](O[C@H]2[C@@H](O)[C@@](O)(CO)O[C@@H]2CO)[C@H](O)[C@@H](O)[C@@H]1O`, for which the Potency entry in experiment [1], in experiment [2], in experiment [11] and in experiment [5] was “inactive” in each case.
Turning to `O=c1c2ccccc2nc2n1CCc1c-2[nH]c2ccccc12`, the Potency entry in [1] and in experiment [9] was “inactive” throughout.
As for `COc1ccc(-c2coc3cc(O)cc(O)c3c2=O)cc1`, the Potency result in experiment [1], in experiment [2], in experiment [10], in [4], in experiment [11] and in experiment [5] was “inactive” each time. Moreover, the Potency was 31.6 µM (active) in [8] and 28.2 µM (active) in experiment [6].
On to `CNC1[C@H](O)C(O[C@@H]2C(O)C(O[C@H]3O[C@H]([C@@H](C)NC)CC[C@H]3N)[C@@H](N)C[C@H]2N)OC[C@]1(C)O` (some centres not stated), for which the Potency result in experiment [1], in [2], in experiment [3], in [4], in experiment [7] and in experiment [11] was “inactive” each time.
